# MPTP block: inhibitors of mitochondrial permeability transition pore. isolated mouse mitochondria, Ca2+ swelling absorbance, 30 min. hit rate 1.4% among 360,000. inhibition, % at 10 µM;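 active = inhibition of 50% or more, scaled per plate between neutral and stimulator controls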;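 note: 0% = DMSO wells given calcium and 100% = 1 mM EGTA wells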
# tim10-1 inh: tim10-1 yeast growth inhibition. S. cerevisiae tim10-1 ts strain growth, BacTiter-Glo, 24 h. inhibition, % at 20 µM. hit rate 2.2% among 330,000. AID 463190;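 active = inhibition of at least 40%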;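 note: mutant grown at 25 °C; 0% = DMSO wells with yeast and 100% = wells holding no yeast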
# tim23-1 inh: inhibits growth of tim23-1 mutant yeast; S. cerevisiae tim23-1 growth, BacTiter-Glo luminescence, 24 h; inhibition, % at 20 µM; hit rate 1.3% among 330,000; AID 463212;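 active = growth inhibition of the mutant yeast at or above 50%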;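 note: temperature-sensitive mutant grown at 25 °C; plate controls were DMSO-treated mutant yeast for no effect and medium wells lacking yeast for full effect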
# Mdm2 MdmX PPI: inhibitors of human Mdm2/MdmX interaction. O15151+Q00987. SaOS-2 split-luciferase Mdm2/MdmX complementation, luminescence. inhibition, % at 8 µM. hit rate 3% among 330,000. AID 485346;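 active = inhibition of at least 50% at 8 µM in the primary screen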
# Target sequence (O15151 whole entry, looked up): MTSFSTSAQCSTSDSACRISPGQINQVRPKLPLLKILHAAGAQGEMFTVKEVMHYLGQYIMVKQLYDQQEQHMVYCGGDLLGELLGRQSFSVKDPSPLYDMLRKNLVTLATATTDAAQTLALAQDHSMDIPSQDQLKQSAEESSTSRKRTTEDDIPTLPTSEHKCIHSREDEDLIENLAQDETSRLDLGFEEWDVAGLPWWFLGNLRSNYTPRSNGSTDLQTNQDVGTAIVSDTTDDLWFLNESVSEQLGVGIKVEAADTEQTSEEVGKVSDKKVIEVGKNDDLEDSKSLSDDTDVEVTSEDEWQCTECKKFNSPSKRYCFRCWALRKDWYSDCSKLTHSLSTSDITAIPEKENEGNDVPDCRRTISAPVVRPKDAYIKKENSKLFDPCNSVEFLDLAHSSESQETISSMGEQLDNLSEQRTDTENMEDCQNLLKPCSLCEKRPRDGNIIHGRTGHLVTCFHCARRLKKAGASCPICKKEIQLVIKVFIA
# Target sequence (Q00987 whole entry, looked up): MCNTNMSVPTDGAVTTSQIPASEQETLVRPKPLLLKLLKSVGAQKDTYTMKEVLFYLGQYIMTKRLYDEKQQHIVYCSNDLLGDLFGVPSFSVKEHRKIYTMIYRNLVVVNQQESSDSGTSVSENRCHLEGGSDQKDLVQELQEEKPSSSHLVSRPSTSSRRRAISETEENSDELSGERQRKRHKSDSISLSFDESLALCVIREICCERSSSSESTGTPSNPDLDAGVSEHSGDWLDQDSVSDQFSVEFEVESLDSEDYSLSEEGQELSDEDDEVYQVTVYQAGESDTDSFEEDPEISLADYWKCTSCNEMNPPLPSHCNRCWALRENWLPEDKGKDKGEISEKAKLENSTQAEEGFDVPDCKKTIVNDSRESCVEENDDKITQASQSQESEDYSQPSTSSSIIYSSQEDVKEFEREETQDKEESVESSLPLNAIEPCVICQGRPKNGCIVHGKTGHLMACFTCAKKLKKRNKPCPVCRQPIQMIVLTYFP
# TIM10 inh: inhibits growth of TIM10 yeast strain; S. cerevisiae TIM10 strain growth, BacTiter-Glo luminescence, 24 h; inhibition, % at 10 µM; hit rate 1.4% among 330,000;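 active = inhibition of 40% or more at the single tested concentration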;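 note: wild-type TIM10 isogenic control strain grown at permissive 25 °C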
# tim10-1 confirm: confirmation of tim10-1 mutant yeast growth inhibitors. hit rate 56% among 7,400. S. cerevisiae tim10-1 ts strain growth, BacTiter-Glo, 24 h. inhibition, % at 20 µM. shares compounds with tim10-1 inh;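 active = inhibition of yeast growth at or above a set limit in either of two repeat tests at 20 µM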;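 note: tim10-1 mutant grown at permissive 25 °C to find synthetic lethal compounds; 0% = DMSO yeast wells and 100% = medium wells without yeast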
# Numbers without * were called inactive; / = no result given. Compounds with a hit are over-represented: about 6.3% of the library has one in this group of screens.
SMILES,MPTP block,tim10-1 inh,tim23-1 inh,Mdm2 MdmX PPI,TIM10 inh,tim10-1 confirm
O=C(NCCC1=CCCCC1)NC12CC3CC(CC(C3)C1)C2,16,41*,33,-112,36,32*
COc1ccc(C2NC(=S)N(c3ccccc3)C(C)=C2C(=O)Nc2ccccc2)cc1 (stereo unspecified),-2,25,12,20,6,/
COc1ccc(NC(=O)CC2SC(=O)NC2=O)cc1 (stereo unspecified),0,41*,36,-3,10,34*
Cc1cccc(OCc2nc3c4c(ncn3n2)-c2ccccc2CC42CCCC2)c1,5,-11,8,-2,3,/
COc1ccc(C/C(=N\OC(C)=O)c2ccc(OC)cc2)cc1,0,46*,26,2,7,45*
CN(C)c1ccnc2sc(C(=O)c3ccc(Br)cc3)c(N)c12,2,43*,33,-16,29,9
CCOc1ccc(-c2nc(CSCC(=O)NC3CCCc4ccccc43)c(C)o2)cc1 (stereo unspecified),-1,40*,36,11,35,25
Cc1cc(=O)[nH]c(NN=Cc2c(Cl)cccc2Cl)n1,-2,/,/,/,/,/
CCOC(=O)c1sc(-c2ccc(Br)cc2)cc1N,2,67*,30,-192,38,58*
COc1ccccc1N1CCN(CC(=O)Nc2ccc(Cl)c(C(F)(F)F)c2)CC1,5,42*,40,23,27,29*
O=C(CSC(=S)N1CCCCC1)N1N=CCC1c1ccccc1 (stereo unspecified),1,41*,38,0,-9,32*
CCCCCCCCCCCCN1[C@@H](CC(=O)O)c2cc(C(F)(F)F)ccc2S1(=O)=O,14,64*,4,7,-4,14
O=C(CSc1nc2ccccc2c(=O)n1-c1ccc(F)cc1)Nc1ccc2c(c1)CCC2,5,41*,19,41,21,18
N#Cc1cccc(S(=O)(=O)N2CCN(c3ccnc4cc(Cl)ccc34)CC2)c1,0,22,28,31,15,/
O=C(O)Cc1cn(-c2ccccc2)nc1-c1ccc(Cl)cc1,0,10,14,1,0,/
O=C(Nc1ccc(C(F)(F)F)cc1)c1ccccc1,2,4,-1,-52,11,/
CN1C(=S)SC(C)(C)C1(C)NO (stereo unspecified),-1,71*,6,-14,-1,-8
COc1ccc(C(=O)ON=C2C=C(C)C(=O)C(C)=C2)cc1,3,48*,36,45,22,21
CCOc1ccc(C(C)C)cc1S(=O)(=O)n1ccnc1C,-1,41*,4,0,-11,6
O=[N+]([O-])c1cccc(/C=C/c2ccccn2)c1,0,16,13,3,13,/
N#C/C(C(=O)N1CCCCC1)=C1/N=C(NC(=O)c2ccc(F)cc2)c2ccccc21,-2,44*,29,31,15,-3
Cc1ccc(Cl)cc1N1CCN(C(=O)c2ccc(CS(=O)Cc3ccc(Cl)cc3)o2)CC1 (stereo unspecified),0,45*,3,-6,2,-20
O=C(OCc1ccc(Br)cc1)c1ccncc1,-2,23,1,-1,6,/
COC(=O)C[C@@H]1CC[C@@H](NC(=O)C2CCC2)[C@@H](CO)O1,-2,/,/,/,/,/
C/C(=N\NC(=O)CNC(=O)c1cccs1)c1ccc(Cl)c(Cl)c1,1,51*,41,-7,2,-5
SMILES,MPTP block,tim10-1 inh,tim23-1 inh,Mdm2 MdmX PPI,TIM10 inh,tim10-1 confirm
CC(=O)c1cccc(NC(=S)NC(=O)Cc2ccccc2)c1,2,46*,29,3,27,23
COc1ccc(CC(=O)NCc2ccccc2F)cc1S(=O)(=O)N1CCOCC1,0,/,/,/,/,/
FC(F)(F)c1nc2nc(Cl)c(Cl)nc2[nH]1,0,/,/,/,/,/
Cc1c(N2C(=O)/C(=C/c3ccc(N(C)C)cc3)N(C)C2=S)c(=O)n(-c2ccccc2)n1C,10,/,/,/,/,/
COc1ccc(OC)c(/C=C2\SC(N3CCCC(C)C3)=NC2=O)c1 (stereo unspecified),1,43*,41,19,11,28
Oc1c(C=Nc2cccnc2)sc2ccccc12,0,4,-1,32,21,/
C[C@@H]1CN([C@@H](C)CO)C(=O)c2cc(Br)cnc2O[C@H]1CN(C)S(=O)(=O)c1cccs1,0,/,/,/,/,/
CCCCc1ccc(S(=O)(=O)NCCc2ccncc2)cc1,12,13,18,13,-32,/
CCc1cccc(NC(=O)CCCn2nc(CC)n3c(cc4occc43)c2=O)c1,-1,26,31,5,5,/
COc1cc(C2C3=C(CC(C)(C)CC3=O)OC3=C2C(=O)CC(C)(C)C3)cc([N+](=O)[O-])c1O,1,41*,33,6,17,26
C#CCNC(=O)C[C@@H]1C[C@@]2(C(=O)OC)CCCCC=C2N(CCCCCCCC)C1=O,-1,/,/,/,/,/
C=CC[C@H](CC(=O)N(CCO)Cc1ccccc1)C(=O)N[C@@H](COC(=O)[C@H](CC=C)CC(=O)OC(C)(C)C)Cc1c[nH]c2ccccc12,0,4,8,23,10,/
CCn1cc([N+](=O)[O-])c(C(=O)N2CCCC2)n1,-2,/,/,/,/,/
CN1CCc2c(n(CC(O)CNCc3ccccc3)c3ccccc23)C1=O (stereo unspecified),-1,10,12,17,10,/
CC(=O)c1cc2c(cc1NC(=O)CSc1nnc(C3CC3)n1C)OCO2,-1,/,/,/,/,/
COC(=O)C1=CN(c2ccc(OC)cc2)C(N)=C(C#N)C1c1ccccc1F (stereo unspecified),1,/,/,/,/,/
O=C(NCc1ccccc1)C1C(c2ccc3c(c2)OCO3)=Nc2ccccc2N1C(=O)c1cccc2ccccc12 (stereo unspecified),1,/,/,/,/,/
O=C(O)CC(c1ccccc1)c1ccc2c(c1)OCO2 (stereo unspecified),0,/,/,/,/,/
CCn1c2ccccc2c2nnc(SCc3ccccc3)nc21,0,44*,36,5,9,27
CCN1CCN(S(=O)(=O)c2ccc(Cl)c(C(=O)N(C)Cc3ccccc3)c2)CC1,-1,98*,20,-26,9,10
COc1ccccc1C(=O)Nc1nc2cc3c(cc2s1)OCCO3,0,43*,34,-225,-10,18
O=C(CSc1nnc(CCc2ccccc2)n1-c1ccc(Cl)cc1)NCc1ccccc1,-1,43*,1,13,16,12
C[C@@H]1CN([C@@H](C)CO)C(=O)c2cc(Br)cnc2O[C@@H]1CN(C)S(=O)(=O)c1ccc(F)cc1,-1,/,/,/,/,/
CC(C)NC(=O)C1(C)CCN1CCC(=O)c1ccccc1 (stereo unspecified),0,/,/,/,/,/
CCOC(=O)N1CCN(S(=O)(=O)c2ccc(C(=O)N(CCCN(C)C)c3nc4ccc(CC)cc4s3)cc2)CC1,0,43*,18,30,22,16

# High-throughput results (PubChem BioAssay)
